Several values for one entry are separate records, joined by “and”; a condition that tells them apart may be missing. Equal values may be shown once. Results filed as inconclusive are left out. Some structures have more than one record in an assay (separate samples or runs), and their calls can disagree. Activity calls are given as the source filed them. Rule for the calls: active = hit-call score of the fitted dose curve at least 0.9, where 1 is the maximum; inconclusive = response in the unintended direction; inactive = score below 0.9.
What follows are compounds tested against Peroxisome proliferator-activated receptor gamma (Homo sapiens) (UniProt P37231) (assay: NVS_NR_hPPARg: NovaScreen (NVS) Nuclear Receptor Binding Assay for human Peroxisome Proliferator-activated Receptor gamma (PPARg) (AID 2283370)).
Sequence of Peroxisome proliferator-activated receptor gamma (Homo sapiens) (P37231 whole entry, looked up): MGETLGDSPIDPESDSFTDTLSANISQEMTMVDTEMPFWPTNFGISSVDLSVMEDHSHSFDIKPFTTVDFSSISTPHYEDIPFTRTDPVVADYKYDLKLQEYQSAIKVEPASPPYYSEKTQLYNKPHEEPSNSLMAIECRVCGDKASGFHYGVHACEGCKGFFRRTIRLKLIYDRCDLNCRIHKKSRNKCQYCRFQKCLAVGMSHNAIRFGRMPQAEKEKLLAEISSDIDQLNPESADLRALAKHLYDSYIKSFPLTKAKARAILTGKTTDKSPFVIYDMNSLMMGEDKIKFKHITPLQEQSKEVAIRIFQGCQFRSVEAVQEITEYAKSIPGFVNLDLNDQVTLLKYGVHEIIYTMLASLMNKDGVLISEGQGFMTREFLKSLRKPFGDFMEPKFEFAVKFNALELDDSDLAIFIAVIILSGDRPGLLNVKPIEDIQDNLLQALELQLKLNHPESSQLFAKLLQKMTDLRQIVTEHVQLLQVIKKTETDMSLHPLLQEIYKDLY
Method: NVS_NR_hPPARg is a biochemical, single-readout assay that uses extracted gene-proteins in a cell-free assay. Measurements were taken 2 hours after chemical dosing in a 384-well plate.NVS_NR_hPPARg is one of one assay component(s) measured or calculated from the NVS_NR_hPPARg assay. It is designed to make measurements of fluorescent polarization, a form of binding reporter, as detected with fluorescence polarization signals by Fluorescence Polarization technology.Data from the assay component NVS_NR_hPPARg was analyzed into 1 assay endpoint. This assay endpoint, NVS_NR_hPPARg, was analyzed in the positive analysis fitting direction relative to DMSO as the negative control and baseline of activity. Using a type of binding reporter, loss-of-signal activity can be used to understand changes in the binding as they relate to the gene PPARG. Furthermore, this assay endpoint can be referred to as a primary readout, because the performed assay has only produced 1 assay endpoint. To generalize the intended target to other relatable targets, this assay endpoint is annotated to the nuclear receptor intended target family, where the subfamily is non-steroidal.
Binding assays used specific radioligands (tritiated, iodinated) with non-radioactive competitive displacement ligands in agonist or antagonist protocols (as indicated) and various reference compounds and inhibitors to titrate specific binding to receptors and transporters. Most enzyme assays (CYPs, kinases, phosphatases, proteases, HDACs) used recombinant protein and specific substrates (fluorescence mostly, some colorimetric and radioactive) and inhibitors, followed by a biochemical separation of substrate and product. All assays for the biochemical HTS were initially run in duplicate at a single concentration (10 uM for CYP450 assays and 25 uM for all others). […] Each assay was run with positive and negative controls, and concurrent controls on every plate. The follow-up (secondary) screen tested active chemical-pairs in concentration series, as well as a few additional assays not tested in the primary screen, some selected negative inactives, and several cases re-run in the concentration series for confirmatory purposes.
With CC#C[C@]1(O)CC[C@H]2[C@@H]3CCC4=CC(=O)CCC4=C3[C@@H](c3ccc(N(C)C)cc3)C[C@@]21C the outcome was “inactive” and the AC50 was 9.21 µM (active). With NC(=O)N1C(=O)C(C(=O)c2cc(Cl)cs2)c2cc(F)c(Cl)cc21 (centres undefined) the AC50 was 5.35 µM (active). With Cc1cc(C)c(O)c(C)c1 the outcome was “inactive”. With CC1=C(/C=C/C(C)=C/C=C/C(C)=C/C(=O)O)C(C)(C)CCC1 the outcome was “inactive”. CN1CCN(c2ccccc2/C=C2\SCCN(c3ccc(Cl)c(Cl)c3)C2=O)CC1 was tested, and the outcome was “inactive”. CCCOc1sc(C(=O)N2CCC(c3cc(CN)ccc3F)CC2)c(C)c1Br was tested, and the outcome was “inactive”. For CCc1nn(C2CCCCC2)c2cc(C3(C#N)CCC(C(=O)O)CC3)ccc12 (centres undefined), the outcome was “inactive”. With CC[C@H](C)[C@@H](C(=O)O)n1sc2ccccc2c1=O the outcome was “inactive”. In the case of C#C[C@]1(O)CC[C@H]2[C@@H]3CCC4=CC(=O)CC[C@@H]4[C@H]3CC[C@@]21C, the outcome is reported as “inactive”. With CC[C@H](c1ccc(O)cc1)[C@@H](CC)c1ccc(O)cc1 the outcome was “inactive” and the AC50 was 6.81 µM (active). With CCOC(=O)CC(O)(CC(=O)OCC)C(=O)OCC the outcome was “inactive”. With CN1CCC[C@H]1c1cccnc1 the outcome was “inactive”. For COCC(C)OCC(C)O (centres undefined), the outcome was “inactive”. In the case of O=[N+]([O-])c1ccc(O)cc1, the outcome is reported as “inactive”. In the case of CCCCC(CC)COC(=O)CCCCC(=O)OCc1ccccc1 (centres undefined), the outcome is reported as “inactive”. O=C(O)Cc1cc(I)c(Oc2cc(I)c(O)c(I)c2)c(I)c1 was tested, and the AC50 was 43.8 nM (active) and 1.53 nM (active) and 9.65 µM (active). CCN(CC)CCNc1ccc(CNC=O)c2sc3ccc(OC)cc3c(=O)c12 was tested, and the outcome was “inactive”. O=C(O)c1ccccc1C(c1ccc(O)cc1)c1ccc(O)cc1 was tested, and the outcome was “inactive”. O=c1c(-c2ccc(O)cc2)coc2cc(O)ccc12 was tested, and the outcome was “inactive”. Cc1cc(CCN2CCN(c3nsc4ccccc34)CC2)cc2c1NC(=O)CC2(C)C was tested, and the outcome was “inactive”. CCC(=C(c1ccc(O)cc1)c1ccc(OCCN(C)C)cc1)c1ccccc1 was tested, and the outcome was “inactive”. CCCOC(=O)c1ccc(O)cc1 was tested, and the outcome was “inactive”. With c1ccc2cc3c(ccc4ccccc43)cc2c1 the outcome was “inactive”. With Nc1cccc2c(N)cccc12 the outcome was “inactive”. In the case of CC(C)(C)c1cc(C(C)(C)C)c(O)c(C(C)(C)C)c1, the outcome is reported as “inactive”. With CN(C)C=O the outcome was “inactive”. In the case of CCCCCCCCCCCCc1ccccc1S(=O)(=O)O, the AC50 is reported as 0.194 µM (active).

Reference: PubChem BioAssay (EPA / NIEHS)
